PolyA inh: blocks polyadenylation in yeast reporter cells; 300,000 tested, 0.02% active; activity score, % at 12 µM; S. cerevisiae SKY197-pL101 polyadenylation reporter, beta-gal luminescence; efflux-impaired pdr1/pdr3 knockout yeast; score 100 = 6 SD above DMSO;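 active = lowest replicate activity score at least 50, where 100 means six control SD above control mean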;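 note: yeast exposed to compound for 9 h at 30 °C; higher score means more reporter readthrough which indicates perturbed polyadenylation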
Platelet DG rel: modulates dense granule release in human platelets | human platelet-rich plasma, SFLLRN dense granule ATP release, luminescence | inhibition, %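 (compounds screened at 7.5 µM in platelet-rich plasma)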 | 300,000 tested, 0.22% active | AID 1663;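 active = mean replicate score, as percent of positive control, at or above 50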
pCIP destab: lowers stability of the mouse p/CIP coactivator protein | decrease of EGFP signal, % at 10 µM | 290,000 tested, 0.01% active | F442A p/CIP-EGFP cells, EGFP fluorescence, 16 h;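 active = EGFP signal decrease of at least 30% at 10 µM or well 3 SD below plate mean, unless failing retest; inactive = the rest, including hits failing retest or dose response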
HIF act: HIF pathway transcriptional activation; U2OS HRE-luciferase reporter, luminescence; normalized: DMSO 0%, desferrioxamine 100%; 300,000 tested, 0.32% active; AID 1910; activation, % at 7.5 µM (by protocol);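 active = mean activation of at least 10% of the iron chelator positive control signal, with at least half of replicates also reaching 10%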
AHR act: activators of human aryl hydrocarbon receptor; P35869; AHR-responsive luciferase reporter cells, luminescence; activation, % at 5 µM; 320,000 tested, 2.5% active; in the data active = activation above about 47%;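 note: 0% = vehicle wells and 100% = reference agonist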
AHR act confirm: confirmation of human aryl hydrocarbon receptor activators; shares compounds with AHR act; human cells, AHR-responsive luciferase reporter, luminescence; activation, % at 9 µM; 2,300 tested, 87% active; AID 2845; in the data active = activation above about 49%;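 note: HepG2 hepatoma cells carrying a DRE-driven firefly luciferase reporter; 0% = vehicle wells and 100% = reference agonist wells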
PXR act counter: counter-screen for AHR activators: human PXR activators; shares compounds with AHR act; cell-based PXR reporter, luciferase luminescence; activation, % at 11.6 µM; 2,300 tested, 88% active; AID 434939; in the data active = activation above about 11%;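 note: human hepatoma DPX-2 cells expressing full-length human PXR; 0% = DMSO and 100% = reference agonist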
Target sequence (O75469 whole entry, looked up): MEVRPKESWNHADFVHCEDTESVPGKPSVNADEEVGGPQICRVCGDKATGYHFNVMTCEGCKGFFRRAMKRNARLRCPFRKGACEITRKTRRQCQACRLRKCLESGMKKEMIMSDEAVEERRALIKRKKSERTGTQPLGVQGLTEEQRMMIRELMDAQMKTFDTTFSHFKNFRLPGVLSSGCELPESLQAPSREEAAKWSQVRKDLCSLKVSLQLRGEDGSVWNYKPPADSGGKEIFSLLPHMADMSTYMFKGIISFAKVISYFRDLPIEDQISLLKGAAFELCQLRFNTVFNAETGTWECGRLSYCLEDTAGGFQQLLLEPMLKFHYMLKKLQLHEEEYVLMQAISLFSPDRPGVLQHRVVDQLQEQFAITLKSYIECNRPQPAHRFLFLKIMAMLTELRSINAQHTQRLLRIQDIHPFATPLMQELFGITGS
* hit, by the source's call; ? = inconclusive; · = not tested or not shown. Compounds with a hit are over-represented: about 2.8% of the library has one in this group of screens.

SMILES	PolyA inh	Platelet DG rel	pCIP destab	HIF act	AHR act	AHR act confirm	PXR act counter
COc1cc(NC(=S)Nc2ncccc2C)cc(OC)c1OC	-10.6	0.7	5.3	1.1	105.8*	92.5*	67.2*
CC(C)CNS(=O)(=O)c1cc2c3c(c1)CCC(=O)N3CCC2	18.4	-5.6	-8.5	0.3	4.2	·	·
O=C(c1cc2cc(F)ccc2[nH]1)N1CCc2ccccc2C1	-10.0	-8.9	-0.6	1.5	82.1*	110.1*	46.5*
O=C1NC(c2ccncc2)Nc2ccccc21 (stereo unspecified)	7.1	3.3	0.0	-0.6	11.7	·	·
c1ccc(-n2ncc3c2ncn2nnnc32)cc1	9.1	7.9	-29.1	-0.2	3.0	·	·
CCc1cccc(C)c1Nc1nc2ccccc2n2cnnc12	13.2	-4.8	4.4	0.6	6.1	·	·
COc1ccc(OCc2nc(N)nc(Nc3ccccc3)n2)cc1	-3.1	0.6	-3.1	1.4	46.5	·	·
CN(C(=S)NC(=O)c1ccc(Cl)cc1)C1CCCCC1	4.3	-0.6	4.2	1.1	90.7*	113.2*	94.4*
CC(C)C(=O)NC(=S)Nc1sc2c(c1C(N)=O)CCCC2	4.2	4.6	-4.5	1.0	89.5*	96.7*	16.0*
Cc1ccc(C(=O)c2sc3c(c2N)c(=O)[nH]c(=O)n3CCc2ccccc2)cc1	-7.2	12.4	-1.4	-0.4	86.0*	92.5*	42.4*
COc1cc(NC(=O)C/C(C)=N/NC(=O)C(=O)NCCO)c(OC)cc1Cl	-0.8	18.6	5.5	0.1	81.5*	14.2	10.7*
CCOc1ccccc1NC(=S)N(Cc1cc2ccc(C)cc2[nH]c1=O)CC1CCCN1CC (stereo unspecified)	-17.3	0.9	3.9	1.3	15.8	·	·
Cc1ccc2nc(-c3ccc(O)cc3)c(Nc3ccc4c(c3)OCCO4)n2c1	9.8	-1.3	-9.5	2.3	2.5	·	·
FC(F)(F)c1cc(-c2ccccc2)nc(NCc2cccnc2)n1	7.9	-0.5	-5.1	-0.5	90.5*	27.7	42.9*
Cc1ccc2nsnc2c1NC(=S)NC(=O)c1ccco1	-13.6	11.9	6.9	-1.2	97.1*	111.0*	15.4*
C=CCNC(=S)Nc1ccc(C(N)=O)cc1	-4.4	-1.0	-3.1	-0.1	-2.4	·	·
Cc1ccc(N2CCN(C(=O)C3CCC(=O)N(Cc4ccc(Cl)cc4)C3)CC2)c(C)c1 (stereo unspecified)	?	-6.4	-13.7	0.1	·	·	·
CC(C)c1cccc(C(C)C)c1NC(=O)CN1CCCC1	-1.4	8.2	-16.4	-0.5	-0.4	·	·
COc1c(F)cccc1C1=CC(=O)C[C@H](c2ccc3c(c2)OCO3)C1	·	·	·	·	101.2*	75.5*	65.9*
COc1ccccc1C(=O)NC(=Nc1nc2ccccc2o1)NC(=O)c1ccccc1OC	-5.2	-5.4	7.7	0.6	106.7*	132.7*	45.3*
Cc1onc(-c2ccccc2Cl)c1-c1nc(-c2ccccn2)no1	-21.8	-9.4	14.3	0.8	91.9*	70.5*	176.5*
Cc1cc(S(=O)(=O)N2CCOCC2)ccc1OCC(=O)Nc1ccc(Br)cc1F	-4.5	6.0	-1.1	-0.5	1.3	·	·
COc1cc(OC)cc(C(=O)NNc2nc3cc4c(cc3s2)OCO4)c1	6.7	10.8	-2.7	0.2	21.0	·	·
COc1cc(NC(=O)C/C(C)=N/NC(=O)C2CCCCC2)c(OC)cc1Cl	-5.5	-2.7	4.2	0.0	104.6*	13.9	9.2
Cc1nn(CC(=O)c2ccc3c(c2)OCCO3)c(=O)c(C#N)c1C	·	·	·	·	88.2*	91.2*	17.7*
NS(=O)(=O)c1ccc(NC(=O)c2ccc(-c3ccccc3)cc2)cc1	·	·	-2.3	·	·	·	·
O=C(NCCCN1CCCC1=O)c1ccc(NS(=O)(=O)c2cccc([N+](=O)[O-])c2)cc1	4.7	·	·	0.1	-0.2	·	·
CNC(=O)c1cc2c(ccc3ccccc32)o1	-1.2	-4.9	-4.8	0.8	107.7*	102.2*	12.7*
Brc1cccc(-c2n[nH]c(-c3ccccc3)n2)c1	-12.8	15.4	0.9	5.3	117.5*	127.9*	14.6*
COc1cccc(-c2noc(-c3cccnc3)n2)c1	3.6	12.0	0.0	4.0	85.0*	133.9*	5.8
